Measured values: PubChem BioAssay (NCI)
This is part of a sample that, as a whole, favours compounds with a hit. Of some 83,000 tested, about 20% had one in any assay.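 For each line, cells grew in 96-well plates with the test compound present at a single concentration for 48 hours.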 The source made the active and inactive calls. Rule for the calls: active = growth percent below 10; inactive = the rest.

Columns and labels:
Assay in all cases: NCI-60 one-dose screen, 48 h (100 = growth as untreated, 0 = no growth, -100 = all killed)
SK-MEL-2 melanoma = conditions: 10 µM unless noted
SN12C renal = conditions: 10 µM unless noted
UO-31 renal = conditions: 10 µM unless noted
TK-10 renal = conditions: 10 µM unless noted
ACHN renal = conditions: 10 µM unless noted
CAKI-1 renal = conditions: 10 µM unless noted
CCRF-CEM leukemia = conditions: 10 µM unless noted
MOLT-4 leukemia = conditions: 10 µM unless noted
SR leukemia = conditions: 10 µM unless noted
RPMI-8226 leukemia = conditions: 10 µM
OVCAR-8 ovarian = conditions: 10 µM unless noted
OVCAR-5 ovarian = conditions: 10 µM unless noted
OVCAR-4 ovarian = conditions: 10 µM unless noted
IGROV1 ovarian = conditions: 10 µM unless noted
OVCAR-3 ovarian = conditions: 10 µM unless noted
HS 578T breast = conditions: 10 µM unless noted
NCI/ADR-RES ovarian = conditions: 10 µM unless noted
A498 renal = conditions: 10 µM unless noted
SK-OV-3 ovarian = conditions: 10 µM

Measured: growth

COc1ccc(/C=N/NC(=O)c2cnn(CC(O)Cc3ccccc3)c2N)cc1OC1CCCC1 (centres undefined)
inactive: SK-MEL-2 melanoma 108% | SN12C renal 95.4% | UO-31 renal 92.1% | TK-10 renal 99.4% | ACHN renal 87.5% | CAKI-1 renal 77.9% | CCRF-CEM leukemia 70.9% | MOLT-4 leukemia 66.6% | SR leukemia 88.7% | RPMI-8226 leukemia 55.4% | OVCAR-8 ovarian 78.6% | OVCAR-5 ovarian 102% | OVCAR-4 ovarian 75.8% | IGROV1 ovarian 105% | OVCAR-3 ovarian 102% | HS 578T breast 79% | NCI/ADR-RES ovarian 88.3%

O=S(=O)(Nc1ccccc1Cl)c1ccc(-c2cnc(C3CC3)o2)cc1
inactive: SK-MEL-2 melanoma 39% | SN12C renal 48.3% | UO-31 renal 49.8% | TK-10 renal 61.9% | ACHN renal 49.8% | CAKI-1 renal 38.1% | CCRF-CEM leukemia 17.4% | MOLT-4 leukemia 40.9% | SR leukemia 41.5% | RPMI-8226 leukemia 27.9% | OVCAR-8 ovarian 33.8% | OVCAR-5 ovarian 38.3% | OVCAR-4 ovarian 50% | IGROV1 ovarian 33.1%
active: OVCAR-3 ovarian -32.1% | NCI/ADR-RES ovarian 8.53%

Cc1ccc(NS(=O)(=O)c2ccc(-c3cnc(C4CC4)o3)cc2)cc1
active: OVCAR-3 ovarian -2% | HS 578T breast -2.93% | NCI/ADR-RES ovarian 8.09%
inactive: SK-MEL-2 melanoma 23.9% | SN12C renal 42.2% | UO-31 renal 55.3% | TK-10 renal 64.9% | ACHN renal 46.6% | CAKI-1 renal 38.8% | CCRF-CEM leukemia 35.5% | MOLT-4 leukemia 32% | SR leukemia 33.8% | RPMI-8226 leukemia 37.6% | OVCAR-8 ovarian 49.3% | OVCAR-5 ovarian 48.8% | OVCAR-4 ovarian 59% | IGROV1 ovarian 39.8%

COc1ccc(C2CC(c3cc(OC)c(OC)c(OC)c3)=NN2c2ccc(S(N)(=O)=O)cc2)cc1 (centres undefined)
active: RPMI-8226 leukemia 4.35%
inactive: SK-MEL-2 melanoma 83.2% | SN12C renal 73.7% | UO-31 renal 29.8% | TK-10 renal 66.4% | ACHN renal 76.5% | CAKI-1 renal 67.3% | A498 renal 44.5% | CCRF-CEM leukemia 41.3% | SR leukemia 33.2% | OVCAR-8 ovarian 61.9% | OVCAR-5 ovarian 92.3% | OVCAR-4 ovarian 69.9% | SK-OV-3 ovarian 88.3% | IGROV1 ovarian 73.9% | OVCAR-3 ovarian 77.5% | HS 578T breast 66.7% | NCI/ADR-RES ovarian 55.4%

Cc1ccc2c(c1)c(Sc1ccc(C(=O)NO)cc1)c1n2CN(C)CC1
inactive: UO-31 renal 45.9% | ACHN renal 26.8% | CAKI-1 renal 62.9% | SK-OV-3 ovarian 21.1% | IGROV1 ovarian 42.4% | HS 578T breast 33.5%
active: SK-MEL-2 melanoma 7.15% | SN12C renal 9.16% | A498 renal 6.35% | CCRF-CEM leukemia -5.94% | MOLT-4 leukemia -10.5% | SR leukemia 5.05% | RPMI-8226 leukemia 1.92% | OVCAR-8 ovarian 5.57% | OVCAR-5 ovarian 7.36% | OVCAR-4 ovarian -1.78% | OVCAR-3 ovarian -7.94%

COc1ccc(NC(=O)c2ccc3c(c2)nc(-c2ccc(Cl)cc2)n3-c2cc(C(C)(C)C)[nH]n2)cc1
inactive: SK-MEL-2 melanoma 92.7% | SN12C renal 86% | UO-31 renal 62.4% | TK-10 renal 75.8% | ACHN renal 90.1% | CAKI-1 renal 61% | A498 renal 62.2% | MOLT-4 leukemia 55.1% | SR leukemia 79.7% | RPMI-8226 leukemia 90.2% | OVCAR-8 ovarian 89.3% | OVCAR-5 ovarian 100% | OVCAR-4 ovarian 72.7% | SK-OV-3 ovarian 114% | IGROV1 ovarian 88.7% | OVCAR-3 ovarian 94.5% | HS 578T breast 62% | NCI/ADR-RES ovarian 80.1%

COc1ccc(C2OCC(C)(C)CO2)cc1OC
inactive: SK-MEL-2 melanoma 106% | SN12C renal 98.5% | UO-31 renal 89.8% | TK-10 renal 109% | ACHN renal 107% | A498 renal 115% | CCRF-CEM leukemia 94.3% | MOLT-4 leukemia 100% | SR leukemia 100% | RPMI-8226 leukemia 95.6% | OVCAR-8 ovarian 105% | OVCAR-5 ovarian 100% | SK-OV-3 ovarian 107% | IGROV1 ovarian 139% | OVCAR-3 ovarian 117% | HS 578T breast 109% | NCI/ADR-RES ovarian 108%

CCN(c1ccc(C(=O)N2CCN(c3ccccc3)CC2)cc1)S(C)(=O)=O
inactive: SK-MEL-2 melanoma 100% | SN12C renal 103% | UO-31 renal 90.2% | TK-10 renal 88.7% | ACHN renal 109% | CAKI-1 renal 96.3% | A498 renal 87.9% | CCRF-CEM leukemia 100% | SR leukemia 90.2% | RPMI-8226 leukemia 102% | OVCAR-8 ovarian 103% | OVCAR-5 ovarian 109% | SK-OV-3 ovarian 106% | IGROV1 ovarian 107% | OVCAR-3 ovarian 106% | HS 578T breast 105% | NCI/ADR-RES ovarian 108%

O=C(c1cnn2c1NC(c1ccc(F)cc1)C2)N1CCCCC1 (centres undefined)
inactive: SK-MEL-2 melanoma 104% | SN12C renal 104% | UO-31 renal 89.8% | TK-10 renal 105% | ACHN renal 102% | CAKI-1 renal 93.4% | CCRF-CEM leukemia 105% | MOLT-4 leukemia 108% | SR leukemia 107% | RPMI-8226 leukemia 103% | OVCAR-8 ovarian 106% | OVCAR-5 ovarian 102% | OVCAR-4 ovarian 98.7% | IGROV1 ovarian 103% | OVCAR-3 ovarian 106% | HS 578T breast 99.8% | NCI/ADR-RES ovarian 109%

C(=C\c1ccccc1)/CN1CCN(C(c2ccccc2)c2ccccc2)CC1
inactive: SK-MEL-2 melanoma 104% | SN12C renal 90.4% | UO-31 renal 70.5% | TK-10 renal 110% | ACHN renal 95.1% | A498 renal 69.5% | CCRF-CEM leukemia 94.4% | MOLT-4 leukemia 90.2% | SR leukemia 76.4% | RPMI-8226 leukemia 77.1% | OVCAR-8 ovarian 85.7% | OVCAR-5 ovarian 101% | OVCAR-4 ovarian 87.1% | SK-OV-3 ovarian 108% | IGROV1 ovarian 122% | OVCAR-3 ovarian 114% | HS 578T breast 93.4%

ONc1nc(NO)c2[nH]cnc2n1
active: MOLT-4 leukemia 9.57%
inactive: SK-MEL-2 melanoma 96% | SN12C renal 80.7% | UO-31 renal 52.6% | ACHN renal 60.9% | CAKI-1 renal 64.1% | A498 renal 78.7% | CCRF-CEM leukemia 12.7% | SR leukemia 21.3% | RPMI-8226 leukemia 45.1% | OVCAR-8 ovarian 58.3% | OVCAR-5 ovarian 89.5% | OVCAR-4 ovarian 84.7% | SK-OV-3 ovarian 97.1% | IGROV1 ovarian 86.9% | OVCAR-3 ovarian 87.8% | HS 578T breast 108% | NCI/ADR-RES ovarian 74.7%

C[C@@H](Oc1cc(-c2cnn(C3CC4(CCCNC4)C3)c2)cnc1N)c1c(Cl)ccc(F)c1Cl (some centres undefined)
inactive: SN12C renal 21.7% | UO-31 renal 29.7% | ACHN renal 29.5% | CAKI-1 renal 56.6% | OVCAR-8 ovarian 43.4% | OVCAR-5 ovarian 34.3% | OVCAR-4 ovarian 37.2% | SK-OV-3 ovarian 78% | IGROV1 ovarian 48.9% | OVCAR-3 ovarian 52% | HS 578T breast 30.5% | NCI/ADR-RES ovarian 46.1%
active: SK-MEL-2 melanoma -47.8% | A498 renal -10.4% | CCRF-CEM leukemia -6.75% | MOLT-4 leukemia -7.46% | SR leukemia -3.47%

O=C(NCc1ccco1)C1CCN(S(=O)(=O)c2ccc(Cl)cc2)CC1
active: CCRF-CEM leukemia -22.6% | RPMI-8226 leukemia -24.6% | OVCAR-3 ovarian -64.7%
inactive: SK-MEL-2 melanoma 82.6% | SN12C renal 78.3% | UO-31 renal 57.5% | ACHN renal 83.5% | CAKI-1 renal 70.4% | A498 renal 59% | MOLT-4 leukemia 47.2% | OVCAR-8 ovarian 80.4% | OVCAR-5 ovarian 103% | SK-OV-3 ovarian 94.5% | HS 578T breast 68.9% | NCI/ADR-RES ovarian 66.6%

C=CC(=O)N1CC2(CC(n3nc(-c4ccc(Oc5ccccc5)cc4)c4c(N)ncnc43)C2)C1
active: ACHN renal 5.33% | CAKI-1 renal 8.28% | A498 renal -71.7% | SK-OV-3 ovarian 5.31% | HS 578T breast -11.6%
inactive: SK-MEL-2 melanoma 28.6% | SN12C renal 17.1% | UO-31 renal 15.2% | CCRF-CEM leukemia 54.3% | MOLT-4 leukemia 17% | SR leukemia 31.5% | RPMI-8226 leukemia 41% | OVCAR-8 ovarian 28.7% | OVCAR-5 ovarian 54.8% | OVCAR-4 ovarian 27.4% | IGROV1 ovarian 10.7% | OVCAR-3 ovarian 30.9% | NCI/ADR-RES ovarian 41.6%

NC(=O)c1cc(I)ccc1NC(=O)COc1ccc(Cl)cc1Cl
inactive: SK-MEL-2 melanoma 79.2% | SN12C renal 103% | UO-31 renal 83.3% | ACHN renal 99% | CAKI-1 renal 88.8% | A498 renal 73.9% | CCRF-CEM leukemia 81.6% | MOLT-4 leukemia 80.5% | SR leukemia 40.9% | RPMI-8226 leukemia 96.3% | OVCAR-8 ovarian 102% | OVCAR-5 ovarian 103% | OVCAR-4 ovarian 114% | SK-OV-3 ovarian 90.5% | IGROV1 ovarian 89.3% | OVCAR-3 ovarian 103% | HS 578T breast 106% | NCI/ADR-RES ovarian 82.3%

COc1ccc(-c2nc(Nc3ccc(F)cc3)nc(Nc3ccc4c(c3)nc(C)n4Cc3ccccc3)n2)cc1
inactive: SK-MEL-2 melanoma 48.2% | SN12C renal 48.4% | UO-31 renal 29.3% | ACHN renal 37.1% | CAKI-1 renal 83.2% | A498 renal 72.7% | OVCAR-8 ovarian 17.9% | OVCAR-5 ovarian 88.1% | OVCAR-4 ovarian 42.6% | SK-OV-3 ovarian 76.8% | IGROV1 ovarian 36.4% | OVCAR-3 ovarian 50.5% | HS 578T breast 54.5% | NCI/ADR-RES ovarian 26.6%
active: CCRF-CEM leukemia -6.22% | MOLT-4 leukemia -9.61% | SR leukemia -20.4% | RPMI-8226 leukemia -17.7%

COc1nc2c(cc1S(=O)(=O)c1ccccc1)CCc1c-2cnn1-c1ccccc1Cl
inactive: SK-MEL-2 melanoma 92.2% | SN12C renal 59% | UO-31 renal 40.2% | ACHN renal 62.5% | CAKI-1 renal 49.9% | CCRF-CEM leukemia 60.8% | MOLT-4 leukemia 42.9% | SR leukemia 37.9% | RPMI-8226 leukemia 56.8% | OVCAR-8 ovarian 59.8% | OVCAR-5 ovarian 70.6% | SK-OV-3 ovarian 85.7% | IGROV1 ovarian 77.1% | OVCAR-3 ovarian 70.8% | HS 578T breast 68.4% | NCI/ADR-RES ovarian 70.2%
active: A498 renal -1.8%

COC(=O)c1ccc(C(=O)Nc2ccccc2N)cc1
active: CCRF-CEM leukemia 4.59%
inactive: SK-MEL-2 melanoma 63% | SN12C renal 62.9% | UO-31 renal 36.7% | ACHN renal 88.6% | A498 renal 80.5% | MOLT-4 leukemia 30.4% | SR leukemia 67.1% | RPMI-8226 leukemia 12.6% | OVCAR-8 ovarian 56.9% | OVCAR-5 ovarian 53.4% | OVCAR-4 ovarian 96.2% | SK-OV-3 ovarian 92.6% | IGROV1 ovarian 74.7% | OVCAR-3 ovarian 87.5% | HS 578T breast 75% | NCI/ADR-RES ovarian 53.1%
